Screens deposited in PubChem BioAssay by National Center for Advancing Translational Sciences (NCATS).
Hits are enriched below; roughly 8.1% of the tested compounds scored in any of these assays.
ClpP mod: qHTS Assay for Activators of ClpP; hit rate 1.9% among 340,000; purified B. subtilis ClpP, FRET peptide cleavage, 20 min; AID 651965, 2013; Potency, µM (doses to about 57.5 µM), without a hit: at the highest dose activity change, negative = active; ATP-dependent Clp protease proteolytic subunit (Bacillus subtilis (strain 168)), P80244; active = well fitted falling curve with a large enough effect; inconclusive = small, poorly fitted or top-dose-only effect; inactive = no such curve, though single readings can be large or run the other way; note: the source files actives as falling curves though it sought activators and does not explain the sign; nearly all actives have a fitted effect of over 65% in size
Target sequence (P80244 whole entry, looked up): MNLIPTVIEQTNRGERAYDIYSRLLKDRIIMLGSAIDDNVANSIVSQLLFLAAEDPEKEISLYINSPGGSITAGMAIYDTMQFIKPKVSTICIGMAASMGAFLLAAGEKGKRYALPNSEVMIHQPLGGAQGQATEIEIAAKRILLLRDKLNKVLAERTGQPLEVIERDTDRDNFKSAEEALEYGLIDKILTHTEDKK
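Buffer: 100 mM Tris/HCl pH8, 100 mM KCl, 0.05% low protease BSA, 2.5% glycerol, 0.01% Tween-20. ClpP 10 microg/mL final; 20 min RT; delta FRET normalized to ADEP and DMSO controls.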
RORgamma inh: ROR gamma (mouse) transcription inhibition | hit rate 5.4% among 310,000 | Potency, µM (highest dose often 53.6 µM), for the others: at the top dose activity change, negative = inhibition, most hits filed as inhibitors | P51450 | Drosophila S2 Gal4-RORgamma UAS-luciferase reporter, 20 h; note: % is set by controls: 0 for no effect and ±100 for the full control effect; nearly all actives have a fitted effect of over 60% in size
Target sequence (P51450 whole entry, looked up, the tested form may be a part): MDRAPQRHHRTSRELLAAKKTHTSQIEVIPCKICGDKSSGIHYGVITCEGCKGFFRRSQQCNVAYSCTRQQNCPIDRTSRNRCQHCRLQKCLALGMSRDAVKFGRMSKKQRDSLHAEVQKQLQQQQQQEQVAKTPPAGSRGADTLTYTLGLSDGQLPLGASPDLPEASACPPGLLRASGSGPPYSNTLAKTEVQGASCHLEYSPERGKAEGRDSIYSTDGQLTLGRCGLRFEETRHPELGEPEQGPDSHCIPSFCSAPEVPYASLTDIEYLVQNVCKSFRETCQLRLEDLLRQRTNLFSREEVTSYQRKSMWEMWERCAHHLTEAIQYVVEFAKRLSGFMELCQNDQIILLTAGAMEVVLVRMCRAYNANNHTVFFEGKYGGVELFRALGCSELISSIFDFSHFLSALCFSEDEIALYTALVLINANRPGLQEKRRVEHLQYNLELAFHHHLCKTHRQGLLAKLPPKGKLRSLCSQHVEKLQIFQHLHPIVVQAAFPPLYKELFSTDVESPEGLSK
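ROR gamma transcriptional activity was tracked as Gal4-UAS luciferase output in stably transfected Drosophila Schneider cells, with compound added 1 hr before 700 uM copper sulfate induction and a 20 hr ambient-temperature incubation.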
Epigenetic reg: derepresses silenced GFP reporter in murine cells; murine LDR cells, GFP reporter derepression, 30 h; Potency, µM (doses to about 53.9 µM), inactives show top-dose GFP activation, usual class: activators; hit rate 0.2% among 280,000; AID 1865; note: % of control where 0% means no effect; nearly all actives have a fitted effect of over 60% in size
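In this reporter-derepression format, murine cells bearing a silenced integrated CMV-GFP locus incubate with test compound (30 h, 37 C), then are washed and imaged; fluorescent objects of 20–120 um count as induced cells.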
PINK1 modulator: modulators of PINK1 expression; PINK1 immunofluorescence, high-content cytometry, 24 h; AID 624263; Potency, µM (titrated, usually from 76.6 µM), for the others: at the highest dose activation (PINK1 increase), usual class: activators; hit rate 0.2% among 410,000; active = well fitted activation curve with a large enough effect; inconclusive = small, poorly fitted or top-dose-only effect; cell line not stated here; note: % of control where 0% means no effect; nearly all actives have a fitted effect of over 65% in size
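PINK1 protein level read as immunofluorescence by microplate cytometer in a fixed, stained stable cell line after 24 h exposure to five compound concentrations, with CCCP as control.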
Sfp inh: blocks B. subtilis Sfp PPTase activity | AID 1490 | Biochemical Sfp PPTase activity, qHTS | hit rate 3.5% among 310,000 | Potency, µM, without a hit: largest response in the series, negative = inhibition, hits mostly inhibitors | Q9F4F7;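 note: the enzyme is Sfp with the accession as filed and its product quenches rhodamine fluorescence; 0% = enzyme reaction without inhibitor and -100% = no enzyme wells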
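Buffer: 50 mM Hepes-Na pH 7.6, 10 mM MgCl2, 0.01% Nonidet P-40, 0.01% BSA. Enzyme 15 nM, pre-exposed to compound 15 min; substrates then added and fluorescence change tracked over 30 min.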
Gal4-VP16 FLuc: inhibits Gal4-VP16 luciferase reporter, ROR gamma counter-screen | Potency, µM (top dose mostly 53.6 µM), for the others: at the top dose activity, negative = inhibition, actives largely listed as inhibitors | hit rate 3.5% among 310,000 | Drosophila S2 Gal4-VP16 UAS-luciferase, luminescence, 20 h;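 note: Gal4-VP16 expression switched on by copper sulfate through the metallothionein promoter; % is set by controls: 0 for no effect and ±100 for the full control effect; nearly all actives have a fitted effect of over 50% in size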
* marks the source's active call; other numbers are inactive results; ! = a repeat was not active; [ ] = dose if it differs, or a comment. Unless noted, calls come from the whole dose curve; as a rule, active = well fitted curve in the direction sought with a large enough effect; inconclusive = small, poorly fitted or top-dose-only effect, or another doubt; inactive = no such curve, though single readings can be large; an effect the other way counts as inactive or inconclusive. Potency is the fitted concentration of half-maximal effect.

Cc1ccc(-c2nnc(N3CCC(C)CC3)c3ccccc23)cc1 was read as ClpP mod 0%, RORgamma inh inconclusive, Epigenetic reg -1%, PINK1 modulator -1%, Sfp inh -20% and Gal4-VP16 FLuc inconclusive.
Screening CN(Cc1ccccc1)C(=O)CSc1nc(-c2ccc(F)cc2)cc(C(F)(F)F)n1 returned ClpP mod -19%, Epigenetic reg 0% and PINK1 modulator 1%.
For Cc1ccc(-c2noc(C3CCCN(S(=O)(=O)c4ccc5ccccc5c4)C3)n2)o1 (stereo unspecified) the results were ClpP mod -2%, RORgamma inh 28%, Epigenetic reg -6%, PINK1 modulator 2%[38.3 µM], Sfp inh -18% and Gal4-VP16 FLuc -8%.
`O=C(O)c1cc(O)c2c(c1)C(=O)c1cc(O)cc(O)c1C2=O` gave ClpP mod -1%, RORgamma inh 6.3µM*!, Epigenetic reg 1%, PINK1 modulator 2%, Sfp inh 10µM*! and Gal4-VP16 FLuc inconclusive.
`CC1CN(C2CCN(S(=O)(=O)c3ccccc3)CC2)CC(C)O1` (stereo unspecified) gave ClpP mod -3%, RORgamma inh inconclusive, Epigenetic reg -1%, PINK1 modulator 5%[38.3 µM], Sfp inh 79µM* and Gal4-VP16 FLuc -5%.
`COc1ccc(-c2nc(-c3ccccn3)nc(N3CCN(C)CC3)c2C#N)cc1` gave RORgamma inh 1.4µM*, Epigenetic reg 1%, PINK1 modulator 7%, Sfp inh 12% and Gal4-VP16 FLuc -7%.
Screening CCNC(=S)NCc1ccc2[nH]c(C)cc2c1 returned ClpP mod 1%, RORgamma inh inconclusive, Epigenetic reg 1%, PINK1 modulator 0%, Sfp inh -12% and Gal4-VP16 FLuc 10%.
Screening CCCS(=O)(=O)N1CCN(Cc2ccccc2[N+](=O)[O-])CC1 returned RORgamma inh 4%, Epigenetic reg -2%, PINK1 modulator -1%, Sfp inh inconclusive and Gal4-VP16 FLuc -13%.
CC1CCCN(c2ccc(C(=O)Nc3nnc(C4CC4)s3)cc2[N+](=O)[O-])C1 (stereo unspecified) was read as ClpP mod -1%, RORgamma inh 13µM*, Epigenetic reg 0%, PINK1 modulator 2%, Sfp inh 14% and Gal4-VP16 FLuc inconclusive.
CC(/C=C/c1ccco1)=N/NC(=O)CNc1ccccc1C was read as RORgamma inh -17%, Epigenetic reg 8%, PINK1 modulator 7%, Sfp inh 50µM* and Gal4-VP16 FLuc inconclusive.
`Cn1c(SCC(=O)c2ccccc2)nnc1-c1ccc(O)cc1` gave ClpP mod -4%, RORgamma inh 0%, Epigenetic reg -3%, PINK1 modulator -5%, Sfp inh 79µM* and Gal4-VP16 FLuc 11µM*.
Screening CC(C)Cn1c(-c2csc(C(C)C)c2)n[nH]c1=S returned RORgamma inh 2µM*, Epigenetic reg 1%[10.1 µM], PINK1 modulator -1%, Sfp inh -14% and Gal4-VP16 FLuc -25%[10 µM].
NC(=O)SCC(=O)Nc1cccc(Cl)c1 was read as ClpP mod 1%, RORgamma inh 10µM*, Epigenetic reg 3%, PINK1 modulator 8%, Sfp inh -2% and Gal4-VP16 FLuc inconclusive.
Screening CCc1nc(N2CCC(C)CC2)c2oc3ccccc3c2n1 returned ClpP mod 32µM*, RORgamma inh 11µM*, Epigenetic reg -1%, PINK1 modulator inconclusive, Sfp inh inconclusive and Gal4-VP16 FLuc inconclusive.
For CC(C)CNC(=O)COC(=O)c1cc(Cl)cc(Cl)c1N the results were ClpP mod 16µM*, RORgamma inh 0%, Epigenetic reg 4%, PINK1 modulator -1%, Sfp inh -8% and Gal4-VP16 FLuc 6%.
Screening COc1cc(NC(=S)NC2CC(C)(C)NC(C)(C)C2)c(OC)cc1Cl returned ClpP mod -1%, RORgamma inh -2%, Epigenetic reg -5%, PINK1 modulator 1%, Sfp inh 8% and Gal4-VP16 FLuc -5%.
Screening COC(=O)C1=C(C)NC2=C(C(=O)CC(C)(C)C2)C1c1ccsc1 (stereo unspecified) returned ClpP mod 28µM*, RORgamma inh -4%, Epigenetic reg -1%, PINK1 modulator -2%, Sfp inh 2% and Gal4-VP16 FLuc 1%.
O=C(O)c1ccc(NC2=C/C(=N/S(=O)(=O)c3cccs3)c3ccccc3C2=O)cc1 was read as ClpP mod 0% and PINK1 modulator -1%.
`C=CC(=O)c1ccc(CCCCCC)cc1` gave RORgamma inh 1%, Sfp inh inconclusive and Gal4-VP16 FLuc -25%.
For Cc1cccc(OCc2n[nH]c(=S)n2C2CCCCC2)c1 the results were ClpP mod -1%, RORgamma inh 0.79µM*, Epigenetic reg 2%, PINK1 modulator 13%[38.3 µM], Sfp inh 6% and Gal4-VP16 FLuc 1.3µM*.
`CCC(=O)NC(=S)NNC(=O)c1ccc([N+](=O)[O-])cc1` gave ClpP mod 1%, RORgamma inh inconclusive, Epigenetic reg 4%, PINK1 modulator 1%, Sfp inh 79µM* and Gal4-VP16 FLuc 0%.
Screening CCCC(=O)NC(c1ccccc1Cl)c1ccc2cccnc2c1O (stereo unspecified) returned RORgamma inh 2.8µM*, PINK1 modulator 0%, Sfp inh 12% and Gal4-VP16 FLuc 4.5µM*.
Cc1sc2nc3c(SC(C)C(=O)O)cc(C(=O)c4ccccc4O)cn3c(=O)c2c1C (stereo unspecified) was read as ClpP mod 1%, RORgamma inh -12%, Epigenetic reg -1%, PINK1 modulator 6%, Sfp inh 50µM* and Gal4-VP16 FLuc -13%.
Cn1c(=O)cc2c3c(c(N4CCCCC4)ccc31)C(=O)c1ccccc1-2 was read as ClpP mod -2%, RORgamma inh -23%, Epigenetic reg -2%, PINK1 modulator 3%, Sfp inh -6% and Gal4-VP16 FLuc -13%.
O=C(NCc1cccs1)Nc1cccc(Cl)c1 was read as ClpP mod -3% and PINK1 modulator -1%.
Cc1ccc(NC(=O)Cn2cc(C(=O)c3cccs3)c3ccccc32)cc1C was read as ClpP mod -29%, Epigenetic reg -1% and PINK1 modulator 0%.
Screening Cc1ccc(OC(=O)CSc2nnc(CNC(=O)c3ccccc3)o2)cc1 returned ClpP mod -1%, Epigenetic reg 4% and PINK1 modulator -1%.
NC(=O)c1ccc(NC(=S)NCc2ccco2)cc1 was read as ClpP mod -1%, RORgamma inh 11%, Epigenetic reg 1%, PINK1 modulator -2%, Sfp inh -3% and Gal4-VP16 FLuc 9%.
COc1ccc(S(=O)(=O)N(C)C)cc1NS(=O)(=O)c1ccc(F)c(F)c1F was read as ClpP mod 1%, RORgamma inh 4.5µM*, Epigenetic reg -5%, PINK1 modulator -1%, Sfp inh 7% and Gal4-VP16 FLuc 13µM*.
